In the library only some 3.5% were active in any assay of this set; here they are far more common.
RE007 growth inh: qHTS Assay for Inhibitors of the HIV-1 protein Vpr | Potency, µM (highest dose often 92.2 µM), without a hit: at the top dose activity change, negative = less growth, hits mostly inhibitors | hit rate 0.21% among 360,000 | S. pombe RE007 Vpr strain, BacTiter-Glo ATP luminescence, 24 h; active = well fitted falling curve with a large enough effect; inconclusive = small, poorly fitted or top-dose-only effect; inactive = no such curve, though single readings can be large or run the other way; also: % is scaled to controls: 0 for no effect and ±100 for the full control effect; nearly all actives have a fitted effect of over 50% in size
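Fission yeast strain RE007, carrying one chromosomally integrated HIV-1 vpr copy, was seeded at OD 0.01 in PMG+AL medium with 23 nL pinned compound. After 24 h at 30 °C and 99% humidity, viability was read by BacTiter-Glo luminescence.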
LmPK inh: qHTS Assay for Inhibitors of Leishmania Mexicana Pyruvate Kinase (LmPK); Q27686; purified LmPK, Kinase-Glo ATP luminescence, 1 h; Potency, µM (titrated, usually from 57.5 µM), for the others: at the highest dose activity change, negative = inhibition, usual class: inhibitors; hit rate 0.37% among 290,000; AID 1721, 2009; also: % is scaled to controls: 0 for no effect and ±100 for the full control effect
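Pyruvate kinase activity monitored as ATP production (luciferase luminescence). Conditions: 0.1 nM enzyme, 0.5 mM PEP, 0.1 mM ADP, 1 h, RT; normalized against uninhibited and no-enzyme wells.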
Giardia FBPA inh: qHTS Assay for Inhibitors of Fructose-1,6-bisphosphate Aldolase from Giardia Lamblia; hit rate 0.71% among 290,000; A8B2U2; Potency, µM (top dose mostly 59.6 µM), inactives show top-dose activity, negative = inhibition, most hits filed as inhibitors; purified Giardia FBPA; also: % is scaled to controls: 0 for no effect and ±100 for the full control effect; nearly all actives have a fitted effect of over 55% in size
Target sequence (A8B2U2 whole entry, looked up): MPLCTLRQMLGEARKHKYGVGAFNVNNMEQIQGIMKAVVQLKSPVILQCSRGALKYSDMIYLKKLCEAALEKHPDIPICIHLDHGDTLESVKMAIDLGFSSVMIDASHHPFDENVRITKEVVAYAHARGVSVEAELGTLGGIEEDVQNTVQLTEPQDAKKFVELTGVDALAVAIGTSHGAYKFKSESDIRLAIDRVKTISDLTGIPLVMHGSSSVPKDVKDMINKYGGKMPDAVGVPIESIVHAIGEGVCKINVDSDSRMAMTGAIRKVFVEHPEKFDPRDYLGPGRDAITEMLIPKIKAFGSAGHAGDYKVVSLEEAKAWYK
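Giardia FBPA (40 nM reagent) was preincubated 10 min at RT with compound (up to 57.5 uM final), then substrate plus GAPDH/TPI/NAD/arsenate coupling system with diaphorase/resazurin was added; resorufin fluorescence (525/598 nm) was read after 20 min.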
NS1 function inh: qHTS Assay for Inhibitors of Influenza NS1 Protein Function; AID 2326, 2010; Potency, µM (doses to about 46.1 µM), inactives show top-dose activity, positive = more growth; hit rate 0.4% among 270,000; calls by dose curve; also: actives are rising curves; nearly all actives have a fitted effect of over 50% in size
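In this qHTS, NS1 from influenza A is expressed in budding yeast, where it slows growth. Cells are switched from glucose to 2% galactose medium (pH 6.0, -URA), treated with compound, and growth recovery is read at OD600.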
Sm TGR inh: qHTS Assay for the Inhibitors of Schistosoma Mansoni Peroxiredoxins; Schistosoma mansoni thioredoxin glutathione reductase (TGR), Q962Y6; purified TGR, DTNB reduction, TNB absorbance 405 nm; Potency, µM (doses to about 114 µM), inactives show at the top dose activity change, negative = inhibition, actives largely listed as inhibitors; hit rate 3% among 360,000; also: % is scaled to controls: 0 for no effect and ±100 for the full control effect; nearly all actives have a fitted effect of over 60% in size
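TGR 20 nM + NADPH 100 uM (dispensed conc.), cpd preinc 15 min RT; start with NADPH (500 uM addition) then DTNB (15 mM addition). Kinetic TNB absorbance, 405 nm filter. Four-parameter Hill fit across titration.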
Tb PYK inh: qHTS of Trypanosoma Brucei Inhibitors. pyruvate kinase (Trypanosoma brucei), Q57TT1. TbPYK enzyme, Kinase-Glo Plus ATP luminescence, 45 min. Potency, µM (series often up to 76.8 µM), for inactives: at the highest dose activity, negative = inhibition, actives largely listed as inhibitors. hit rate 0.12% among 410,000. AID 624173, 2012; also: % is scaled to controls: 0 for no effect and ±100 for the full control effect; nearly all actives have a fitted effect of over 50% in size
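Enzyme and substrate buffer are dispensed first and compound is pin-transferred. ADP at 130 uM final then starts the reaction, which runs 45 min at room temperature. Detection reagent is added for 10 min before luminescence is imaged.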
The depositor's hits bear a star; [ ] = another dose, or the depositor's remark. Unless noted, calls follow the shape of the dose curve; as a rule, active = well fitted curve in the direction sought with a large enough effect; inconclusive = small, poorly fitted or top-dose-only effect, or another doubt; inactive = no such curve, though single readings can be large; an effect the other way counts as inactive or inconclusive. Potency is read from the fitted curve at half-maximal effect.

What do the screens show for `O=C(O)C1Nc2c(cccc2C(F)(F)F)C2C=CCC12` (stereo not drawn)?
LmPK inh: 2.4%; Giardia FBPA inh: -7.1%; NS1 function inh: 6.7%; Sm TGR inh: 1.41µM*

What do the screens show for `CCOC(=O)c1ccc(NC(=O)c2ccc(CN3C(=O)CCn4nc(C)cc43)cc2)cc1`?
Sm TGR inh: 4.5%; Tb PYK inh: -5.7%

Results for Cc1ccccc1CNC(=O)CN1C(=O)C2CCCCN2c2ccc(C(=O)N3CCCC3)cc21 (stereo not drawn) ?
Sm TGR inh: -16.6%; Tb PYK inh: 1.1%

How did O=C(O)c1cccc(Cn2c(Cl)c(/C=N/Nc3ccccc3)sc2=O)c1 do in these assays?
RE007 growth inh: 19.1%; LmPK inh: 4.7%; Giardia FBPA inh: 10.5%; Sm TGR inh: 3.55µM*; Tb PYK inh: -27.0%

How did Cc1onc(-c2c(F)cccc2Cl)c1C(=O)ONC(=O)c1ccco1 do in these assays?
RE007 growth inh: 14.1%; LmPK inh: 6.9%; Giardia FBPA inh: 1.6%; NS1 function inh: -2.1%; Sm TGR inh: 12.6µM*; Tb PYK inh: 1.4%

Results for Cc1ccc(-n2c3c(c(=O)[nH]c2=O)C(NS(=O)(=O)c2ccc(C)cc2)(C(F)(F)F)C(=O)N3)cc1 (stereo not drawn) ?
RE007 growth inh: 0.3%; LmPK inh: 0.0%; Giardia FBPA inh: -10.5%; NS1 function inh: -4.0%; Sm TGR inh: 9.3%; Tb PYK inh: -11.5%

How did COc1cc(C(CC(=O)NCc2ccccc2)N2Cc3ccccc3C2=O)cc(OC)c1OC (stereo not drawn) do in these assays?
Sm TGR inh: 7.2%; Tb PYK inh: 2.4%

What do the screens show for `CCOc1cc(/C=C2\N=C(C)OC2=O)cc(Cl)c1OCC(=O)OC`?
RE007 growth inh: 3.4%; Tb PYK inh: -3.5%

How did COC(=O)c1ccc(NC(=O)c2cccc(C)c2)cc1 do in these assays?
RE007 growth inh: -18.8%; LmPK inh: -5.0%; Giardia FBPA inh: -1.3%; NS1 function inh: -21.4%; Sm TGR inh: 89.1µM*; Tb PYK inh: -4.6%

How did O=C(O)CCN1C(=O)/C(=C/c2ccc(-c3nc4ccccc4s3)o2)SC1=S do in these assays?
RE007 growth inh: 6.0%; LmPK inh: 2.5%; Giardia FBPA inh: -3.0%; NS1 function inh: 10.7%; Sm TGR inh: -32.2%; Tb PYK inh: -6.4%

What do the screens show for `NC(=O)c1c(N)sc2c1CCCC2`?
RE007 growth inh: 13.6%; LmPK inh: 6.5%; Giardia FBPA inh: inconclusive; NS1 function inh: 2.7%; Sm TGR inh: 12.6µM*; Tb PYK inh: inconclusive

Results for COc1ccc(N2C(=O)CC(N3CCCCC3)C2=O)cc1 (stereo not drawn) ?
RE007 growth inh: 17.8µM*; LmPK inh: 3.7%; Giardia FBPA inh: 6.4%; Sm TGR inh: 31.6µM*; Tb PYK inh: -3.3%

Results for Cc1ccc2occ(CC(=O)Nc3ccc(Cl)c(C(F)(F)F)c3)c2c1 ?
Sm TGR inh: 30.2%; Tb PYK inh: 0.9%

Results for COC(=O)c1ccc(N/C=C\C(=O)c2ccc3c(c2)OCO3)cc1 ?
RE007 growth inh: -21.7%; LmPK inh: 1.0%; Giardia FBPA inh: 12.5%; NS1 function inh: -2.9%; Sm TGR inh: 11.9%; Tb PYK inh: 1.8%

Results for CCC[C@@H]1C[C@@]1(CCC)C(NC(=O)c1ccco1)c1ccc(Cl)cc1 (stereo partly drawn) ?
Giardia FBPA inh: 0.8%

Results for COc1cccc(N2CCN(C3CC(=O)N(c4ccc(Cl)c(Cl)c4)C3=O)CC2)c1 (stereo not drawn) ?
RE007 growth inh: 35.5µM*; LmPK inh: -3.7%; Giardia FBPA inh: -5.5%; NS1 function inh: 2.3%[9.22 µM]; Sm TGR inh: inconclusive; Tb PYK inh: 1.1%

How did CN(C)CCNc1oc(COc2ccc(Cl)cc2)nc1C#N do in these assays?
RE007 growth inh: 5.1%; LmPK inh: -8.2%; Giardia FBPA inh: 2.1%; NS1 function inh: 4.9%; Sm TGR inh: 28.2µM*; Tb PYK inh: -1.0%

What do the screens show for `COc1ccccc1-c1nnc(NC(=O)c2ccc(S(=O)(=O)N3CCOCC3)cc2)o1`?
RE007 growth inh: -5.1%; LmPK inh: 2.3%; NS1 function inh: -3.4%; Sm TGR inh: 3.0%; Tb PYK inh: -1.4%

What do the screens show for `COC(=O)c1ccc(NC(=O)c2c(Br)cnn2C)cc1`?
RE007 growth inh: -14.2%; LmPK inh: 1.8%; Giardia FBPA inh: -24.1%; NS1 function inh: -2.1%; Sm TGR inh: 14.1µM*; Tb PYK inh: inconclusive

What do the screens show for `COc1cc(NCc2ccccc2O)c2ncccc2c1`?
RE007 growth inh: -8.3%; LmPK inh: -0.4%; Giardia FBPA inh: -20.1%; NS1 function inh: inconclusive; Sm TGR inh: -2.5%; Tb PYK inh: 3.7%

Results for CC(=O)Oc1ccc(C(=O)[C@H]2[C@H]3C(=O)N(c4ccc(C)cc4C)C(=O)[C@H]3[C@@H]3C=CC=NN32)cc1 ?
RE007 growth inh: 8.7%; LmPK inh: 2.5%; Giardia FBPA inh: inconclusive; NS1 function inh: 11.0%; Sm TGR inh: 17.8µM*; Tb PYK inh: -5.7%

Results for COc1cc(C2C(C#N)=C(SC)NC3=C2C(=O)CCC3)ccc1O (stereo not drawn) ?
RE007 growth inh: 0.5%; LmPK inh: 1.9%; Giardia FBPA inh: 2.9%; NS1 function inh: 3.2%; Sm TGR inh: -19.2%; Tb PYK inh: -5.4%

What do the screens show for `CC(=O)Nc1cccc(NC(=O)CCn2c(=O)sc3ccccc32)c1`?
RE007 growth inh: 6.9%; LmPK inh: 5.2%; Giardia FBPA inh: 4.4%; NS1 function inh: -2.0%; Sm TGR inh: -4.4%; Tb PYK inh: 4.2%

How did CC(Oc1ccccc1)C(=O)Nc1nc(-c2ccccn2)cs1 (stereo not drawn) do in these assays?
RE007 growth inh: inconclusive; Sm TGR inh: -11.6%; Tb PYK inh: -12.0%

What do the screens show for `COCCn1c(SCC(=O)c2c[nH]c3ccccc23)nc2cc(C(=O)NC(C)C)ccc2c1=O`?
Sm TGR inh: -28.9%; Tb PYK inh: 0.7%

Results for O=C(NCc1cccc(F)c1)c1ccc2nc(N3CCCCC3)sc2c1 ?
Sm TGR inh: 1.0%; Tb PYK inh: -2.6%

How did COc1ccc(CCN2CNc3c(c(=O)n(C)c(=O)n3C)C2)cc1 do in these assays?
RE007 growth inh: 7.9%; LmPK inh: -2.9%; Giardia FBPA inh: -0.5%; NS1 function inh: 3.5%; Sm TGR inh: 89.1µM*; Tb PYK inh: -3.0%

How did COc1ccc(-n2nc(C(=O)Nc3cc(C)ccn3)c3c4ccccc4n(C)c3c2=O)cc1 do in these assays?
Sm TGR inh: 14.2%; Tb PYK inh: 0.7%

What do the screens show for `O=C(c1ccco1)N1CCN(C(=O)c2cc(Cl)nc3ccccc23)CC1`?
RE007 growth inh: -12.2%; Sm TGR inh: 1.3%; Tb PYK inh: -5.7%

Results for O=S(=O)(NCc1ccc(F)cc1)c1ccc(N2CCCCS2(=O)=O)cc1 ?
Sm TGR inh: -12.9%; Tb PYK inh: -4.3%

Bioassay records from PubChem BioAssay.
